Test systems include K-562 leukemia; MALME-3M melanoma; MDA-MB-231 breast; RXF 393 renal; SF-268 CNS; SF-295 CNS; SF-539 CNS; UACC-257 melanoma; M14 melanoma; HCT-15 colon; HT29 colon; SNB-75 CNS; SNB-19 CNS; U251 CNS; PC-3 prostate; SK-MEL-5 melanoma; UACC-62 melanoma; SK-MEL-28 melanoma; SK-MEL-2 melanoma.
Experiment in all cases: NCI-60 one-dose screen, 48 h (100 = growth as untreated, 0 = no growth, -100 = all killed)
What all share (settings): 10 µM unless noted

Compounds without any hit were thinned out: in the full panel of roughly 83,000, 20% have a hit.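 Step 1: grow cells in 96-well plates. Step 2: add test compound at a single concentration. Step 3: incubate 48 h. Step 4: record percent growth.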 Unmarked numbers belong to inactive results. Active and inactive are the calls of the source. How the source made its calls: active means growth percent below 10; inactive means the rest.

With `COc1cc(/C=C/C(=O)c2ccc(C)cc2)ccc1Oc1nc(NCCO)nc(N2CCOCC2)n1`, the growth with K-562 leukemia is 6.48% (active); in the assay with MALME-3M melanoma it was 71.6%; with MDA-MB-231 breast, 67.7%; in the assay with RXF 393 renal it was 82.1%; in the assay on SF-268 CNS, 66.1%; in the assay on SF-295 CNS, 79.8%. Further, the growth in the assay on SF-539 CNS is 39.5%; in the assay on UACC-257 melanoma, 101%; in the assay with M14 melanoma, -64.4% (active); in the assay with HCT-15 colon, 14.5%; with HT29 colon, 19.4%; with SNB-75 CNS, 93.7%. The growth in the assay with SNB-19 CNS is 44%; in the assay with U251 CNS, 34.6%; in the assay on PC-3 prostate, 30.6%; with SK-MEL-5 melanoma it was 43.7%; in the assay on UACC-62 melanoma it was 53.4%; with SK-MEL-28 melanoma, 76.6%. Further, the growth in the assay with SK-MEL-2 melanoma is 99.9%.

Take `Nc1c(C(=O)c2ccc(Br)cc2)oc2nc(-c3cnccn3)cc(-c3cccs3)c12`: the growth in the assay on K-562 leukemia was 92.7%; in the assay on MALME-3M melanoma, 102%; with MDA-MB-231 breast, 101%; with RXF 393 renal, 96.6%; in the assay with SF-268 CNS, 104%; in the assay on SF-295 CNS, 99.6%. Further, the growth with SF-539 CNS was 98.8%; with UACC-257 melanoma, 103%; with M14 melanoma it was 98.9%; with HCT-15 colon it was 97.7%; in the assay on HT29 colon, 111%; with SNB-75 CNS, 98.3%. The growth is 97.1% in the assay with SNB-19 CNS; 92.1% with U251 CNS; 96.3% with PC-3 prostate; 98% with SK-MEL-5 melanoma; 93.7% with UACC-62 melanoma; 107% in the assay on SK-MEL-28 melanoma.

Consider `C/C(=N\NC(N)=O)c1c(O)sc(=O)[nH]c1=O`, for which the growth is 105% with K-562 leukemia; 97.5% in the assay with MALME-3M melanoma; 102% in the assay on MDA-MB-231 breast; 107% in the assay with RXF 393 renal; 104% with SF-268 CNS; 96.3% with SF-295 CNS. The growth in the assay with SF-539 CNS was 94.6%; in the assay on UACC-257 melanoma it was 96.5%; in the assay with M14 melanoma it was 98.8%; with HCT-15 colon, 97.1%; with HT29 colon, 111%; in the assay with SNB-75 CNS, 101%. The growth is 93.2% with SNB-19 CNS; 108% with U251 CNS; 97% in the assay with PC-3 prostate; 101% with SK-MEL-5 melanoma; 92.6% in the assay on UACC-62 melanoma; 99.7% in the assay with SK-MEL-28 melanoma.

As for `N#Cc1ccc(C(=O)CSc2nc(Nc3ccc(S(N)(=O)=O)cc3)c3ccccc3n2)cc1`, the growth was 105% in the assay with K-562 leukemia; 106% in the assay with MALME-3M melanoma; 105% in the assay on MDA-MB-231 breast; 109% in the assay with RXF 393 renal; 109% in the assay with SF-268 CNS; 102% in the assay with SF-295 CNS. Moreover, the growth with SF-539 CNS is 102%; in the assay with UACC-257 melanoma, 101%; in the assay with M14 melanoma it was 103%; in the assay on HCT-15 colon, 100%; in the assay on HT29 colon, 112%; with SNB-75 CNS, 107%. The growth was 100% in the assay with SNB-19 CNS; 114% in the assay on U251 CNS; 89.4% in the assay on PC-3 prostate; 102% in the assay with SK-MEL-5 melanoma; 99.4% with UACC-62 melanoma; 109% in the assay on SK-MEL-28 melanoma. The growth in the assay with SK-MEL-2 melanoma was 118%.

For the compound `C#Cc1nc(C2=C(C)C(OC(=O)CCC(=O)O)CC2)cs1` (stereo not given), the growth in the assay with K-562 leukemia is 104%; with MALME-3M melanoma it was 107%; in the assay with MDA-MB-231 breast, 104%; in the assay with RXF 393 renal, 113%; with SF-268 CNS it was 99.9%; in the assay on SF-295 CNS it was 108%. The growth in the assay on SF-539 CNS is 100%; in the assay on UACC-257 melanoma, 102%; with M14 melanoma, 103%; in the assay on HCT-15 colon, 99.8%; in the assay with HT29 colon it was 125%; in the assay with SNB-75 CNS it was 98.3%. The growth was 104% in the assay with SNB-19 CNS; 106% in the assay on U251 CNS; 102% with PC-3 prostate; 101% in the assay on SK-MEL-5 melanoma; 95.3% in the assay with UACC-62 melanoma; 115% in the assay with SK-MEL-28 melanoma. Also, the growth with SK-MEL-2 melanoma was 114%.

Take `COc1cccc(OC)c1-c1nnn(C)c1C(=S)N1CCN(c2ccc([N+](=O)[O-])cc2Cl)CC1`: the growth with K-562 leukemia is 91.5%; in the assay with MALME-3M melanoma it was 89.2%; in the assay on MDA-MB-231 breast it was 90.5%; in the assay with RXF 393 renal it was 82.4%; in the assay on SF-268 CNS, 98.9%; in the assay with SF-295 CNS it was 89.9%. Besides, the growth in the assay on SF-539 CNS was 95.8%; in the assay on UACC-257 melanoma it was 108%; in the assay on M14 melanoma, 97%; in the assay with HCT-15 colon it was 89.6%; in the assay on HT29 colon, 104%; with SNB-75 CNS, 92.2%. The growth is 92.7% in the assay on SNB-19 CNS; 97.9% in the assay with U251 CNS; 54% in the assay with PC-3 prostate; 90.1% in the assay with SK-MEL-5 melanoma; 69.1% in the assay with UACC-62 melanoma; 98.3% with SK-MEL-28 melanoma. Moreover, the growth in the assay on SK-MEL-2 melanoma is 110%.

For the compound `Cn1ccnc1C(=O)/C=C/c1ccc(NC(=O)Nc2ccc(Cl)cc2)cc1`, the growth with K-562 leukemia was 47.6%; with MALME-3M melanoma, 84.2%; in the assay with MDA-MB-231 breast, 73.4%; with RXF 393 renal it was 70.1%; in the assay with SF-268 CNS it was 81.8%; in the assay with SF-295 CNS, 85.9%. Also, the growth in the assay on SF-539 CNS was 83.1%; in the assay with UACC-257 melanoma it was 100%; with M14 melanoma, 84.4%; with HCT-15 colon, 47.1%; in the assay with HT29 colon, 93.6%; with SNB-75 CNS it was 74.4%. Further, the growth was 78.9% in the assay with SNB-19 CNS; 62.6% in the assay on U251 CNS; 78.8% in the assay with PC-3 prostate; 91.2% in the assay with SK-MEL-5 melanoma; 92.2% with UACC-62 melanoma; 89.9% in the assay on SK-MEL-28 melanoma. Further, in the assay on SK-MEL-2 melanoma, the growth was 110%.

For `Cc1cc2nc3c4cc(Cl)ccc4n(CC(=S)NCCN(C)C)c3nc2cc1C`, the growth is -43.6% (active) in the assay on K-562 leukemia; -49.2% (active) in the assay on MALME-3M melanoma; -71.8% (active) in the assay with MDA-MB-231 breast; -67.8% (active) in the assay on RXF 393 renal; 26.8% in the assay with SF-268 CNS; -50.4% (active) with SF-295 CNS. Besides, the growth in the assay on SF-539 CNS is -94.3% (active); with UACC-257 melanoma it was -17.2% (active); in the assay with M14 melanoma, -90.1% (active); in the assay with HCT-15 colon it was -76.3% (active); in the assay on HT29 colon, -32% (active); in the assay on SNB-75 CNS, -19.1% (active). Besides, the growth in the assay on SNB-19 CNS was 4.89% (active); in the assay with U251 CNS, -54.8% (active); in the assay with PC-3 prostate, -30.1% (active); in the assay on SK-MEL-5 melanoma, -10.3% (active); in the assay on UACC-62 melanoma it was -67.1% (active); with SK-MEL-28 melanoma it was -91.3% (active). The growth with SK-MEL-2 melanoma is 70.7%.

For the origin of these results see PubChem BioAssay (NCI).
